Rows were chosen to be rich in hits. Some 2.4% of all compounds tested hit in one or more screens of this group.
D2 ag-1: HTS Assay for Allosteric Agonists of the Human D2 Dopamine Receptor: Primary Screen for Agonists. activation, % at 2 µM. AID 485358, 2010. 340,000 tested, 0.53% active. HEK293 T-REx D2 cells, calcium flux agonist mode. D(2) dopamine receptor (Homo sapiens), P14416;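 active means activation over 3 SD above normal in the single-dose calcium agonist read, cut at about 30% in these data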; further: 0% is about no effect
Target sequence (P14416 whole entry, looked up): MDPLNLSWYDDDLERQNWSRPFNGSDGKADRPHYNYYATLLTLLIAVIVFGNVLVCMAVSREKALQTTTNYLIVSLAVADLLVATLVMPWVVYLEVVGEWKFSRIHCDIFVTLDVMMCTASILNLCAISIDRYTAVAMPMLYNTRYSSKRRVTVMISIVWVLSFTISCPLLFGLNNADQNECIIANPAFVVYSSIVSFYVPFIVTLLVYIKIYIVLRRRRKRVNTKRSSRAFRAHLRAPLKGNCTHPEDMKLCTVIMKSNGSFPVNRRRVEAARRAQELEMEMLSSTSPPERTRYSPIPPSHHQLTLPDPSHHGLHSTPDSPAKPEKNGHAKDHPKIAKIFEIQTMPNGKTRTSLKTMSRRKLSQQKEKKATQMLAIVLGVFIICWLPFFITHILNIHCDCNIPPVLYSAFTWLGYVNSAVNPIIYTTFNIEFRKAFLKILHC
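In this primary screen, compounds producing a positive calcium signal within 180 s of addition to tetracycline-induced, force-coupled HEK293 Trex D2 cells are flagged; cells are dye-loaded with a no-wash calcium kit beforehand.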
D2 antag: HTS Assay for Allosteric Antagonists of the Human D2 Dopamine Receptor: Primary Screen for Antagonists; inhibition, % at 10 µM; AID 485344, 2010; HEK293 TREx D2 cells, calcium flux, dopamine EC80; D(2) dopamine receptor (Homo sapiens), P14416; 340,000 tested, 2% active; in the data active means inhibition above about 30%; inactive means below that, where a call was filed; further: 0% is about no effect
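Read-out: kinetic calcium fluorescence (1 cycle/s) in inducible HEK293 T-REx D2 cells after an EC80 dopamine addition that followed 180 s compound preincubation. Loss of the dopamine response indicates antagonism.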
D2 PAM-1: Beta-Arrestin HTS for Positive Allosteric Modulators of the Human D2 Dopamine Receptor: Potentiators; D(2) dopamine receptor (Homo sapiens), P14416; DiscoveRx D2 beta-arrestin cells, luminescence, 90 min; 100% = 57 uM dopamine signal; potentiation, % (no concentration beside the values); 360,000 tested, 0.23% active; AID 624464, 2012; in the data active means potentiation above about 50%; inconclusive means mostly about 30% to 49%
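PathHunter D2 cells, attached overnight at 37 deg C, received compound in DMSO plus dopamine at EC20 (50 nM final) for 90 min at 37 deg C. Beta-arrestin recruitment was read as luminescence after 1 h with detection reagent at ambient temperature.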
D2 PAM-2: HTS Assay for Positive Allosteric Modulators of the Human D2 Dopamine Receptor: Primary Screen for Potentiators | HEK293 T-REx D2, calcium flux, EC20 dopamine potentiation | potentiation, % at 10 µM | AID 485347, 2010 | 340,000 tested, 0.34% active;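 active means potentiation over 3 SD above the plate norm, cut at about 30% in these data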; further: 0% is about no effect
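Cells plated with tetracycline inducer and held overnight at 30 C; calcium dye loaded 30–90 min at room temperature; baseline taken, compound added and read 180 s; EC20 dopamine then added and read 180 s.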
D2 ag-2: Beta-Arrestin HTS for Positive Allosteric Modulators of the Human D2 Dopamine Receptor: Agonists; D(2) dopamine receptor (Homo sapiens), P14416; DiscoveRx PathHunter D2 beta-arrestin, luminescence, 90 min; 100% = 57 uM dopamine signal; activation, % (no concentration beside the values); 360,000 tested, 0.084% active; in the data active means activation above about 40%; inconclusive means between about 15% and that limit
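DiscoveRx PathHunter D2 beta-arrestin cells (2,100/well) attached overnight, then compound-stimulated 90 min at 37 C in HBSS/10 mM HEPES/0.1% Tween-20 buffer; beta-galactosidase complementation read by luminescence after 1 h at ambient temperature. Dopamine 57 uM final (EC100) as control.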
* marks the source's active call; other numbers are inactive results; ? = inconclusive; nt = no result given.

SMILES	D2 ag-1	D2 antag	D2 PAM-1	D2 PAM-2	D2 ag-2
COc1cc(-c2cc(C(=O)Nc3c(Cl)cc(Cl)cc3Cl)c3ccccc3n2)cc(OC)c1OC	0	5	-14	7	-5
COc1ccc(C(C)=O)cc1CC(=O)NCCCn1ccnc1	1	-2	-2	34*	1
CC(OC(=O)/C=C/c1cccs1)C(=O)NC1CCCCC1C (configuration not stated)	0	8	4	9	-3
Cc1ccc(/C=C/c2nc3sc(C(=O)O)c(C)c3c(=O)[nH]2)cc1[N+](=O)[O-]	0	33*	2	-9	?
C=CCn1c(SCc2ccc(C(=O)NCCO)cc2)nc2sc(C)c(C)c2c1=O	-1	1	3	31*	-2
O=C(Cn1cc(SCc2ccccc2Cl)c2ccccc21)N1CCCCCC1	1	nt	nt	-1	nt
COc1ccc(C(CNC(=O)C(C)Oc2ccc(Br)cc2)N2CCCC2)cc1 (configuration not stated)	0	41*	-28	-35	-7
CCCn1c(=O)c2sccc2n2c(CCCC(=O)NCCOC)nnc12	0	nt	nt	-6	nt
Nc1ccc2c3c(cccc13)C(=O)N(c1ccccc1)C2=O	-2	-18	5	6	3
C/C(CC(=O)N1CCN(C=O)CC1)=N\NC(=O)c1ccc([N+](=O)[O-])cc1	0	3	-2	3	6
O=C(NCCN1CCOCC1)c1cccc(Br)c1	nt	nt	-6	nt	2
COc1ccc(C(C)=O)cc1COC(=O)C1CC(=O)N(Cc2ccccc2)C1 (configuration not stated)	-1	-7	54*	2	-2
COC(=O)C1=CO[C@@H](O[C@@H]2O[C@H](CO)[C@@H](O)[C@H](O)[C@H]2O)C2C(CO)=CCC12 (some centres not stated)	nt	nt	-50	nt	2
CC(=O)Nc1sc(N/N=C\c2ccccc2F)nc1-c1cccs1	0	-1	64*	-1	?
Cc1ccc2c(c1)c(=O)c(S(=O)(=O)c1ccc(C)c(C)c1)cn2CC(=O)Nc1ccccc1	1	nt	nt	-26	nt
COCCN1Cc2cccc(C(=O)Nc3ccc(C)cc3)c2C1=O	1	41*	0	4	2
COc1cccc(NC(=O)CN(C)C(=O)c2cccc(NS(=O)(=O)c3ccc(Br)cc3)c2)c1	nt	nt	-3	nt	-1
Cn1cc(C(=O)O)c(=O)c2cc(S(=O)(=O)N3CCCCC3)ccc21	0	nt	nt	4	nt
Oc1ccc(/C=N/N=C/c2ccc(O)c(O)c2)cc1O	0	12	4	7	10
COc1ccc(N(CC(C)C)S(=O)(=O)c2nnc(NC(=O)c3cccs3)s2)cc1	2	nt	nt	0	nt
CCN(CC)CCCNC(=S)N1CCN(c2nc3ccccc3n2CC)CC1	2	48*	-20	-17	6
COc1cccc(-c2nc(NCC3CCCO3)c3ccccc3n2)c1O (configuration not stated)	1	4	10	15	-2
O=C(Nc1cc(-c2ccccc2)cs1)c1ccco1	-1	31*	2	1	-1
Cc1cc2oc(=O)cc(CN3CCCCC3C)c2cc1Cl (configuration not stated)	-1	4	3	-4	-5
CC(C)c1ccccc1OCCCN1CCCC1	0	65*	-7	-14	5
SMILES	D2 ag-1	D2 antag	D2 PAM-1	D2 PAM-2	D2 ag-2
CC1CCCN(c2cc(N(C)CCO)c([N+](=O)[O-])c3nonc23)C1 (configuration not stated)	0	-7	-5	40*	-2
CN(C)CCCn1c(SCC(=O)Nc2sc3c(c2C#N)CCCC3)nnc1-c1ccncc1	0	39*	-15	-4	0
Cc1ccc(C(=O)NCCN2C3=NC[C@@H](Cc4ccccc4)N3C[C@H]2Cc2ccc(O)cc2)cc1Br	0	68*	-18	-21	2
CSc1nn(CC(=O)Nc2cc(C)ccc2C)c(N)c1S(=O)(=O)c1ccccc1	0	nt	nt	-21	nt
COc1ccc(C)cc1NC(=O)NC1CCCCCCC1	0	32*	-32	-17	-2
COc1cc(OC)cc(C(=O)N2CC(=O)Nc3ccc(Cl)cc3C2c2ccccc2)c1 (configuration not stated)	0	nt	nt	20	nt
O=S(=O)(c1ccc(Cl)cc1)N1CCc2ccccc21	1	1	-1	11	-6
Cc1c(NC(=O)CSc2ccccc2F)c(=O)n(-c2ccccc2)n1C	-1	-16	0	46*	-3
Cc1ccc(C)c(NC(=O)C2CCN(S(=O)(=O)c3c(C)noc3/C=C/c3cccs3)CC2)c1	0	nt	nt	-11	nt
O=C(CCn1ccc2cc(S(=O)(=O)N3CCCC3)ccc21)NCc1cccc(Br)c1	-4	nt	nt	5	nt
O=C(Cc1noc2ccccc12)NNC(=S)Nc1ccc(Cl)cc1	0	48*	-12	18	-9
COc1ccc(CCN(C)Cc2nc(Cc3ccc(OC)c(OC)c3)no2)cc1OC	-2	37*	-8	27	-1
Cc1nc2ccccc2n1CCc1nc2c3ccccc3nc(SCc3ccc(C#N)cc3)n2n1	0	nt	nt	8	nt
O=C(CSc1ccc(S(=O)(=O)N2CCCCC2)cn1)Nc1ccccc1Br	-1	3	1	10	41*
CCN(CC)CCNC(=O)c1ccc(NC(=O)COc2ccc3c(c2)CCC3)cc1	1	32*	-5	2	-7
N#Cc1ccccc1NC(=O)CN1CCN(c2ccccn2)CC1	10	-2	-1	-4	8
CCOc1ccc(N(CC(=O)NCc2ccc(OC)cc2)S(=O)(=O)c2c(C)[nH]c(=O)[nH]c2=O)cc1	0	nt	-1	14	9
COc1ccc(CCNS(=O)(=O)c2ccc3c(c2)OCCO3)cc1OC	0	2	-4	105*	-1
Cc1cc(C)c2nc(-c3ccccn3)cc(C(=O)NCc3cc(C)n(C)n3)c2c1	0	35*	5	-13	-4
OC(COc1ccccc1F)CN1CCC(Cc2ccccc2)CC1 (configuration not stated)	0	65*	-2	-10	-6
CN1CCN(c2nc(NCc3ccco3)nc(N)c2[N+](=O)[O-])CC1	-1	77*	-24	-24	0
Cc1cc2c(s1)Nc1ccccc1N=C2N1CCN(C)CC1	nt	77*	nt	nt	nt
C=CCNC(=S)NNC(=O)c1ccc(OCCC)cc1	-1	6	-8	-4	-5
